About 83,000 compounds went through this panel and 20% of them were active in at least one assay; those are over-represented in the sample as a whole.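 For each line, cells grew in 96-well plates with the test compound present at a single concentration for 48 hours.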 A number with no mark means an inactive call. Active and inactive are the calls of the source. Rule for the calls: active = growth percent below 10; inactive = the rest.
Legend:
Assay in all cases: NCI-60 one-dose screen, 48 h (100 = growth as untreated, 0 = no growth, -100 = all killed)
Conditions in all cases: 10 µM
T-47D breast = test system: T-47D breast
BT-549 breast = test system: BT-549 breast
MDA-MB-435 melanoma = test system: MDA-MB-435 melanoma
SW-620 colon = test system: SW-620 colon
MCF7 breast = test system: MCF7 breast
HCT-116 colon = test system: HCT-116 colon
HCC-2998 colon = test system: HCC-2998 colon
KM12 colon = test system: KM12 colon

SMILES	growth (T-47D breast)	growth (BT-549 breast)	growth (MDA-MB-435 melanoma)	growth (SW-620 colon)	growth (MCF7 breast)	growth (HCT-116 colon)	growth (HCC-2998 colon)	growth (KM12 colon)
COc1cc(C)c2sc3ccccc3c(=O)c2c1NCCN(C)C	78.4%	93.8%	12%	34.9%	22.2%	43%	28.9%	65%
CC(C)C[C@H](NC(=O)CCn1ccc2ccccc2c1=O)B(O)O	27.6%	43.4%	-39.6% (active)	34.1%	33.9%	16.9%	59.9%	68.8%
COc1cccc(C(=O)NNc2nc(N3CCOCC3)nc(N3CCN(C(c4ccccc4)c4ccccc4)CC3)n2)c1	59.2%	87.9%	96.8%	96.5%	79.8%	85.4%	100%	77.7%
COc1ccc(-c2nc(-c3ccccc3)c(-c3ccccc3)[nH]2)cc1OC1CCCC1	35.1%	81.9%	78.9%	82.6%	78.7%	73.6%	69.7%	43.5%
CCCCCCOc1ccc(/C=C/C(=O)c2ccc(B(O)O)cc2)cc1	73.9%	35.2%	77.1%	96.8%	57.5%	55.6%	95.6%	85.4%
CNCCCNCCCN1C(=O)c2ccc3c4c(ccc(c24)C1=O)C(=O)N(CCCNCc1ccccc1OC)C3=O	-30.3% (active)	78.1%	-58.6% (active)	-19% (active)	-51.7% (active)	-8.97% (active)	-9.5% (active)	-16.9% (active)
CS(=O)(=O)Nc1ccc(Nc2c3ccccc3nc3cc(Cl)ccc23)cc1	26.9%	52.4%	54.1%	30.4%	18.6%	16.5%	42.6%	48.2%
CCCCCCCCCCCCCC[n+]1ccccc1	12.7%	-42.4% (active)	-87.6% (active)	2.31% (active)	2.73% (active)	-44.3% (active)	-72.1% (active)	-86.1% (active)
COc1ccc(-c2nc(SCC(=O)c3ccc(Br)cc3)[nH]c(=O)c2C#N)cc1	93.9%	94.2%	100%	106%	100%	97.4%	104%	96.9%
COc1ccc(NC(=O)c2sc3nc4c(cc3c2N)C(O)CCC4)cc1 (stereo unspecified)	93.9%	97.4%	84.6%	95.8%	89.6%	104%	113%	98%
CCCCn1c(=O)[nH]c(N)c(C(c2ccc(Cl)cc2)c2c(N)[nH]c(=O)n(CCCC)c2=O)c1=O	21%	49.8%	31.1%	64.2%	21.1%	27.3%	54.7%	35.3%
COCCOC(=O)NC(=O)Nc1ccc(C(=O)c2ccc(Cl)cc2)cc1	16.5%	37.8%	6.97% (active)	30.4%	19.5%	30.5%	47.3%	29%
CCNC(=S)NN	47.2%	117%	93.7%	83.2%	5.44% (active)	10.4%	94.7%	109%
COc1ccc(C2C=C(c3ccc(Cl)c(Cl)c3)N=C3SC(C)=CN32)cc1OC (stereo unspecified)	64%	89.1%	69.4%	85.7%	72.8%	48.8%	77.8%	57%
CC(=O)O[C@H]1CC[C@@]2(C)[C@@H](CC[C@@H]3[C@@H]2CC[C@]2(C)C=C(C=O)C[C@@H]32)C1	33.6%	68.5%	57.8%	30.1%	7.05% (active)	-19.3% (active)	92.5%	107%
COc1cc(OC)cc(N2CCN(C(=O)Nc3nc4cc(F)ccc4nc3OC)CC2)c1	70.4%	24.4%	-31.9% (active)	22%	23.4%	0.21% (active)	21.4%	13.7%

SMILES	growth (T-47D breast)	growth (BT-549 breast)	growth (MDA-MB-435 melanoma)	growth (SW-620 colon)	growth (MCF7 breast)	growth (HCT-116 colon)	growth (HCC-2998 colon)	growth (KM12 colon)
O=C(Nc1cccc(-c2nc3ccccc3[nH]2)c1)c1cccc(NC(=O)c2ccco2)c1	65.9%	96.3%	-1.71% (active)	96.6%	61.8%	58.4%	96.6%	88.1%
COc1ccc2nc(C)cc(Nc3ccc(Cl)cc3)c2c1	102%	103%	108%	106%	89%	101%	107%	107%
COC(=O)c1cnc2c(c1)Oc1ccccc1-c1ccnn1-2	84.4%	102%	99.5%	99.4%	96.3%	92.1%	99.7%	109%
Nc1c(CNCc2nnn(Cc3ccccc3)c2N)nnn1Cc1ccccc1	101%	105%	107%	95.9%	101%	103%	98.7%	98.3%
O=c1ccc2nc(-c3ccccc3)nn(-c3ccccc3)c-2c1	-36.5% (active)	90.2%	24.7%	-80.5% (active)	-66.7% (active)	-90.7% (active)	100%	63.1%
CCCCCCCCCCCCCCCCCBr	95.6%	112%	99.6%	107%	101%	105%	96.2%	113%
CCC1(C)OC(=O)NC1=O (stereo unspecified)	93.8%	93.3%	112%	110%	97.7%	87.7%	99%	107%
COc1ccc(Cn2cc3c(c2-c2ccccc2)CC(C)(C)c2cnoc2-3)cc1	30.7%	46.2%	-16.6% (active)	13.6%	17.1%	22.9%	77.4%	29.1%
Cn1c([N+](=O)[O-])cnc1/C=C1\Oc2ccc(Br)cc2C1=O	65.9%	-41% (active)	-65.8% (active)	-65.3% (active)	3.52% (active)	-27.1% (active)	-51.7% (active)	-45.8% (active)
COc1cc(/C=C/C(=O)c2cc(-c3ccc(C(F)(F)F)cc3)ccc2O)cc(OC)c1OC	35.7%	73.2%	48.4%	54.9%	43.8%	46.6%	94.6%	69.2%
COc1ccccc1CNCCCN1C(=O)c2ccc3c4c(ccc(c24)C1=O)C(=O)N(CCCNCCNCCCN)C3=O	17.9%	69.4%	10.4%	8.12% (active)	-39.1% (active)	1.05% (active)	14.7%	15.4%
COc1ccc(C2=NNC(c3sc(Cl)nc3Cl)C2)cc1 (stereo unspecified)	27.9%	53.3%	80%	29.1%	40.8%	28%	72.1%	79.5%
Oc1[nH]c2ccccc2c1/C=c1/cc2c(c(-c3ccc(C(F)(F)F)cc3)n1)=Nc1ccccc1-2	37.5%	82.7%	4.17% (active)	41.8%	11.3%	30%	54.7%	36.2%
CCNC1(NC#N)CCCCC1	104%	110%	97.7%	104%	104%	103%	96.2%	105%
Cc1nc2cc(-n3c(-c4ccc(F)cc4)nc4ccccc4c3=O)ccc2n1Cc1ccccc1	-29% (active)	2.3% (active)	-32.6% (active)	11.6%	-24.9% (active)	-18.8% (active)	61.7%	18.7%
COc1ccc(-c2nnc(N3CCN(C(=O)CN4CCN(c5ccc(Cl)cc5)CC4)CC3)nc2-c2ccc(OC)cc2)cc1	38.2%	59%	68%	69.3%	37.1%	34.1%	75.2%	50.5%

From PubChem BioAssay (NCI)
